Bioassay records from PubChem BioAssay.
proKLK7 act – activators of human kallikrein-7 zymogen; P49862; purified proKLK7, EDANS-DABCYL substrate fluorescence; 100% is mature enzyme control, 0% vehicle; activation, % at 7 µM; 370,000 tested, 0.9% active; AID 652039;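 active means activation above the mean of all tested compounds plus 3 SD, computed per campaign excluding outliers beyond control limits, cut at about 13% in these data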
NRP1-CendR mod – alters CendR peptide binding to human NRP-1. O14786. FAM-RPARPAR peptide binding to NRP-1, fluorescence polarization. inhibition, % at 25 µM. 360,000 tested, 0.85% active;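 active means inhibition or corrected inhibition above about 18%, plus a signal ratio from 0.5 to 1.5, limit read from the data, passing the limit was not always enough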
ADAM17 inh – inhibitors of human ADAM17; P78536; recombinant ADAM17, EDANS/DABCYL FRET peptide cleavage; inhibition, % at 6.95 µM; 370,000 tested, 0.83% active; AID 720648;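 active means inhibition above the mean of compounds lying between control limits plus 3 SD, set per campaign, cut at about 8.5% in these data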;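 further: 0% = DMSO-only wells as the low control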
ADAM10 inh – ADAM10 inhibition, QFRET primary screen; recombinant ADAM10, EDANS/DABCYL FRET peptide cleavage, 3 h; inhibition, % at 7 µM; 370,000 tested, 0.62% active; AID 720582;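 active means inhibition above a per-campaign cutoff equal to the mean of compounds falling between control-based bounds plus 3 SD, cut at about 20% in these data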;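 further: 0% = DMSO wells while the 100% control is not disclosed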
Target sequence (O14672 214-748 limits assumed): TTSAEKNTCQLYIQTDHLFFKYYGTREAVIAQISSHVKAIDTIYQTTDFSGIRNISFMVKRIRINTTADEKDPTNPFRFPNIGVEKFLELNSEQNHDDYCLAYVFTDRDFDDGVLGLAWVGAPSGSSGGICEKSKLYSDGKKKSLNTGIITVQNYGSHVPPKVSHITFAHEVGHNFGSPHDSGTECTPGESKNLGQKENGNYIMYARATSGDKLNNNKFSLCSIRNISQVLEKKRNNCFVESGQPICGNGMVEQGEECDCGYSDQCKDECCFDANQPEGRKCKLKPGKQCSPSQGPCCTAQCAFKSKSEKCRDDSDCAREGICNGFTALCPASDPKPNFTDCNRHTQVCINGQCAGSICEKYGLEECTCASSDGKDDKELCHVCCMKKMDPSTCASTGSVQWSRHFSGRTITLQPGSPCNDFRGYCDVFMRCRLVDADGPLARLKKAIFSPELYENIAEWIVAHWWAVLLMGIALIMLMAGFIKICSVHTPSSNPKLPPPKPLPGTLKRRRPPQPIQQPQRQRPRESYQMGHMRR
HGIII-sPLA2 inh – Blocks human group III sPLA2 activity. QFRET BODIPY PC-A2 liposome hydrolysis, fluorescence. inhibition, % at 12.2 µM. Q9NZ20. 370,000 tested, 0.56% active;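 active means inhibition above mean plus 3 SD of compounds lying within the high and low control bounds, cut at about 19% in these data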;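 further: 0% = median of test compound wells and 100% = no enzyme DMSO wells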
hGIII sPLA2 conf – human GIII-sPLA2 inhibition, confirmation; recombinant hGIII-sPLA2, BODIPY PC-A2 QFRET fluorescence; AID 743280; shares compounds with HGIII-sPLA2 inh; 2,000 tested, 34% active; inhibition, % at 12.2 µM;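 active means mean inhibition across triplicates above the hit cutoff set in the earlier primary screen, cut at about 19% in these data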;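 further: 0% = enzyme with DMSO and 100% = DMSO wells lacking enzyme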
BODIPY interf – 535nm fluorescence interference, HGIII-sPLA2 counter-screen. shares compounds with HGIII-sPLA2 inh. 2,000 tested, 8.5% active. inhibition, % at 12.2 µM. BODIPY FL product fluorescence interference, QFRET;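 active means average inhibition above the solvent-only control mean plus 3 SD, cut at about 6% in these data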;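 further: 0% = DMSO with substrate plus product and 100% = DMSO with substrate alone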
BODIPY interf DR – interferes with 535nm fluorescence in dose response counter-screen. shares compounds with HGIII-sPLA2 inh. BODIPY FL product fluorescence interference, cell-free. IC50, µM. 240 tested, under 10 active;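 active means IC50 at or below 10 µM; inactive means IC50 above 10 µM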
The depositor's hits bear a star; i = inactive; / = not tested or not shown. Most compounds without a hit are left out; they make up all but 3.4% or so of the library.

SMILES	proKLK7 act	NRP1-CendR mod	ADAM17 inh	ADAM10 inh	HGIII-sPLA2 inh	hGIII sPLA2 conf	BODIPY interf	others
Cc1nn(C)c(-c2n[nH]c(=S)n2Cc2ccco2)c1Cl	0	-3	-4	1	20*	22*	-1
CCc1ccc(N2C(=O)Nc3ccc(Br)cc3C2(O)C(=O)NCCN(C)C)cc1 (centres undefined)	-1	-6	-3	3	20*	2	-6
Cc1ccc(NC(=S)N/N=C2/CCCCc3ccccc32)cc1	-1	-8	2	6	24*	31*	-3	BODIPY interf DR=>122
O=C(CNC(=O)c1ccc(Br)o1)Nc1ccc(N2CCCCCC2)cc1	1	0	4	1	11	/	/
COC(=O)c1cc(-c2ccc(Oc3ccccc3)cc2)c(=O)n2c1CCC2	0	/	-39	-109	-8	/	/
Cc1cc(C)c2nc(NNC(=O)c3ccc(S(=O)(=O)N4CCCC(C)C4)cc3)sc2c1 (centres undefined)	-2	-4	7	0	36*	46*	6.5*
COc1ccc(C2=Nn3c(nnc3C3CCCCC3)SC2)cc1	0	/	1	1	-3	/	/
O=C1c2ccccc2C(=O)c2c1ccc(O)c2O	0	83*	-3	-5	21*	11	-2
O=S(=O)(NNc1ccc(Cl)nn1)c1ccc(F)cc1	0	-1	1	6	19*	15	8.3*
CCN(CC)C(=O)CSc1nnc(-c2cccs2)o1	1	/	0	-3	-1	/	/
O=C(OCc1ccccc1)C1=NNC2C(=O)N(c3ccccc3)C(=O)C12 (centres undefined)	0	-16	-1	-3	23*	1	-3
CCC(C)NC(=S)N(CCc1ccccc1)Cc1cc2cc(OC)c(OC)cc2[nH]c1=O (centres undefined)	-4	-10	-19	-83	20*	20*	-16
O=C(O)CN(c1cccc(C(F)(F)F)c1)S(=O)(=O)c1ccccc1	0	12	-1	1	-4	/	/
COC(=O)[C@]12C[C@H](CC(=O)NCc3ccccc3)C(=O)N(Cc3ccc(Cl)cc3Cl)C1=C[C@H](C(C)C)O[C@@H]2C1CC1	0	/	0	9	-14	/	/
C[C@@H]1COc2cc(N3CCCC3)ccc2S(=O)(=O)N1C	0	/	-6	-3	10	/	/
CCC[C@@H](/C=C/C(=O)OC(C)(C)C)Sc1ccc(OC)cc1	0	/	-6	-7	7	/	/
Cc1nn(-c2ccccc2)c(C)c1/C=N\NC(=O)CSc1nc2ccccc2n1Cc1ccc(Cl)cc1	0	/	6	13	-9	/	/
O=C(NCc1cccnc1)c1ccc(N2CCOCC2)c([N+](=O)[O-])c1	0	14	1	8	2	/	/
O=C1Nc2ccc(Br)cc2/C1=C/C(=O)c1ccc2c(c1)OCO2	0	0	3	11	26*	42*	14*
COc1ccc(N2CC(C(=O)N/N=C/c3ccc([N+](=O)[O-])cc3)CC2=O)cc1 (centres undefined)	1	11	3	-3	-3	/	/
Cc1ccccc1NC(=O)c1ccc(CN2CC(=O)N3CCCCC3C2=O)cc1 (centres undefined)	0	-6	-3	-16	19*	-4	-3
Cc1ccc(C)c(NC(=O)NNC(=O)c2cc3ccccc3cc2O)c1	-4	-27	-2	4	22*	22*	3
Cc1ccc2nc(NNC(=O)c3ccc4c(c3)OCCO4)sc2c1	0	-2	-3	4	25*	32*	0	BODIPY interf DR=>122
CC(C)CN(C(=O)C1CCC1)c1c(N)n(Cc2ccccc2)c(=O)[nH]c1=O	-1	-2	-1	-4	20*	2	-7
CC(Oc1ccccc1F)c1nnc(SCC(=O)NCc2ccc3c(c2)OCO3)o1 (centres undefined)	-1	1	-9	7	84*	-1	-5
SMILES	proKLK7 act	NRP1-CendR mod	ADAM17 inh	ADAM10 inh	HGIII-sPLA2 inh	hGIII sPLA2 conf	BODIPY interf	others
CCCCN1CNC(=S)N(Cc2ccccc2)C1	0	5	-4	-5	28*	19	-8
Cc1c(Br)c([N+](=O)[O-])nn1C(C)C(=O)NCc1cccs1 (centres undefined)	0	3	-3	0	0	/	/
COc1ccc2c(c1)OC[C@H]1[C@H]2N2C(=O)c3cc(OC)ccc3NC(=O)[C@@]2(C)[C@H]1c1ccccc1	-3	9	8	15	37*	27*	-19
Nc1cccc2c(O)cc(S(=O)(=O)O)cc12	/	1	/	/	/	/	/
CCOC(=O)CNc1c(-c2ccc(O)cc2)nc2ccc(Cl)cn12	-5	-7	-30	-95	2	/	/
S=c1[nH]nc(-c2ccco2)n1/N=C/c1cccs1	0	1	5	5	20*	23*	-4
CC(C)C(=O)Nc1ccc(C(=O)NNC(=S)NC(=O)c2ccccc2[N+](=O)[O-])cc1	0	-8	0	3	21*	18	-4
O=C(Cc1ccccc1F)Nc1nnc(-c2cccnc2)s1	0	/	1	-1	1	/	/
Cc1ccc(CNC(=O)CO/N=C/c2ccc(C(C)(C)C)cc2)cc1	0	-7	-3	8	7	/	/
COC(=O)N/N=C/c1ccc(OS(=O)(=O)c2ccc(C)cc2)c(OC)c1	1	9	2	-7	-1	/	/
C[N+]1(CC2COC3(CCCCC3)O2)CCCC1 (centres undefined)	-1	-5	-5	-2	24*	-2	-3
Cc1cc(N2CCOCC2)nc2ccc(NC(=O)C3CCCCC3)cc12	-1	5	-59	-171	15	/	/
C/C(=N\NC(=S)NC(C)C)c1ccc(Cl)c([N+](=O)[O-])c1	0	2	-5	-9	20*	19*	5
C/C=C/C(=O)N1CCC(C(=O)NC2CCCc3ccccc32)CC1 (centres undefined)	0	/	-1	3	1	/	/
Cc1nc2c(C)cccn2c1/C(O)=C1\C(=O)C(=O)N(CCN(C)C)C1c1ccccc1 (centres undefined)	-1	8	-3	1	20*	6	0
